Screens from PubChem BioAssay.
Sa RN4220 lethal: S. aureus RN4220 growth inhibition. OD600, 16 h. inhibition, % (concentration not given with the values). hit rate 0.33% among 330,000. AID 1259311; in the data active means inhibition above about 85%
SARS 3CLpro inh-1: SARS-CoV 3CLpro protease inhibition; P0C6X7; recombinant SARS-CoV 3CLpro, quenched FRET peptide cleavage; inhibition, % at 6 µM; hit rate 0.14% among 290,000; AID 1706; in the data active means inhibition above about 12%
BJeLR lethal: kills HRASV12-expressing BJeLR cells. hit rate 0.17% among 300,000. inhibition, % (no concentration beside the values). BJeLR (HRASV12) viability, CellTiter-Glo ATP luminescence, 48 h; in the data active means inhibition above about 50%
ugtP null kill: compounds lethal to S. aureus RN4220 ugtP deletion mutant; OD600 growth, 16 h; growth inhibition, % (test concentration not listed); AID 1259309; hit rate 0.54% among 330,000; in the data active means growth inhibition above about 68%
PfHsp40 yeast: restores yeast growth despite PfHsp40 toxicity; hit rate 0.68% among 340,000; S. cerevisiae expressing PfHsp40, growth rescue, ATP luminescence; growth rescue, % at 12.5 µM; in the data active means growth rescue above about 28%, passing the limit was not always enough;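 further: yeast W303a lacking pdr1 and pdr3 grown in galactose medium; growth measured after three days at 30 °C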
SARS 3CLpro inh-2: confirmation of SARS coronavirus 3C-like protease inhibitors; shares compounds with SARS 3CLpro inh-1; QFRET protease activity assay, 3CLpro; inhibition, % at 6 µM; hit rate 36% among 380; AID 1879; in the data active means inhibition above about 13%
Large screens that a line does not name were inactive (follow-up assays come after a bar, where shown). Shown are actives, neighbours in structure and some others; about 1.3% of the full set was active somewhere.

CCOc1cc(C=Nn2nnnc2N)ccc1O	none (no result: SARS 3CLpro inh-1, BJeLR lethal, PfHsp40 yeast)
CC(=O)NC1C(=O)N(CCN2CCOCC2)c2ccc(Br)cc21 (stereo unspecified)	SARS 3CLpro inh-1 13.8 (no result: Sa RN4220 lethal, ugtP null kill) | SARS 3CLpro inh-2 47.0
CCNC(=S)NN=C(C)c1ccc2ccccc2c1OC(F)F	none (no result: SARS 3CLpro inh-1, BJeLR lethal, PfHsp40 yeast)
O=C(c1ccccc1F)N1CCN(c2ccc([N+](=O)[O-])cc2-n2cccc2)CC1	none
O=c1[nH]c(=O)n(-c2ccccc2F)c(O)c1/C=C1\C=Nc2ccccc21	SARS 3CLpro inh-1 29 (no result: Sa RN4220 lethal, ugtP null kill) | SARS 3CLpro inh-2 38
COCCNC(=O)C(c1cccc(OC)c1)N(Cc1cccs1)C(=O)Cn1nnc2ccccc21 (stereo unspecified)	SARS 3CLpro inh-1 32 | SARS 3CLpro inh-2 35
O=C(NC(=S)Nc1ccc(N2CCOCC2)cc1)c1ccc2c(c1)OCCO2	none
CC(C(=O)O)N1C(=O)C2C3CC(C2C1=O)C1C(c2ccccc2)c2sc(=O)[nH]c2SC31 (stereo unspecified)	none
O=C1NC(=S)SC1=Cc1cc(Br)ccc1O	none (no result: SARS 3CLpro inh-1, BJeLR lethal)
Cc1ccc(S(=O)(=O)/N=C2\C=C(Nc3cccc(C(=O)O)c3)C(=O)c3ccccc32)cc1	SARS 3CLpro inh-1 14 (no result: Sa RN4220 lethal, ugtP null kill) | SARS 3CLpro inh-2 inactive
Cc1cc(C)c(N(C(=O)Cn2nnc3ccccc32)C(C(=O)NC(C)(C)C)c2ccsc2)c(C)c1 (stereo unspecified)	SARS 3CLpro inh-1 43.3 | SARS 3CLpro inh-2 69.2
O=C1c2ccccc2C(=O)N1CCc1nc(-c2cccnc2)no1	none
COc1ccc(NC(=O)CC2C(=O)NCCN2C(=O)Nc2ccc(C(F)(F)F)cc2)cc1 (stereo unspecified)	SARS 3CLpro inh-1 13 | SARS 3CLpro inh-2 inactive
O=C(CN(C(=O)CCC(=O)Nc1ccccn1)c1ccc(F)cc1)NCc1ccco1	none
O=C(COC(=O)[C@H](Cc1ccccc1)NC(=O)c1cccs1)Nc1ccccc1C(F)(F)F	none
CCc1c(C)sc(NC(=O)Cc2ccccc2OC)c1C(=O)N1CCOCC1	SARS 3CLpro inh-1 13 | SARS 3CLpro inh-2 inactive
O=C(c1cc(=O)[nH]c2ccccc12)N1CCN(c2cccc(C(F)(F)F)c2)CC1	SARS 3CLpro inh-1 45.9 | SARS 3CLpro inh-2 44.3
COc1cc(C=NNC(=O)c2ccncc2)ccc1OCC(=O)Nc1ccc(C)c(C)c1	none (no result: SARS 3CLpro inh-1, BJeLR lethal, PfHsp40 yeast)
O=C(Nn1cnc2ccccc2c1=O)c1ccc(Br)cc1	SARS 3CLpro inh-1 13.9 | SARS 3CLpro inh-2 inactive
COC(=O)c1ccccc1OCCCOc1ccc(C=O)cc1OC	none
CC(C)(C)c1ccc(C(=O)Nc2ccc(S(=O)(=O)Nc3cnc4ccccc4n3)cc2)cc1	SARS 3CLpro inh-1 14.1 | SARS 3CLpro inh-2 inactive
CC(=O)Nc1ccc(S(=O)(=O)N(C)CC(=O)N/N=C/c2cccc(O)c2)cc1	none (no result: Sa RN4220 lethal, ugtP null kill)
Cc1ccc(C(=O)c2c3ccc([N+](=O)[O-])cc3[n+]([O-])n2CCC(N)=O)cc1	SARS 3CLpro inh-1 12.4 | SARS 3CLpro inh-2 inactive
Cc1cccc(N(C(=O)Cn2nnc3ccccc32)C(C(=O)NCc2ccco2)c2ccncc2)c1 (stereo unspecified)	none
COc1ccc(C(=O)n2c(SC)nc3cc4c(cc32)OCCO4)cc1	SARS 3CLpro inh-1 12 | SARS 3CLpro inh-2 92
Cc1cc(N(CCCl)CCCl)ccc1C=NN=C(N)c1cnccn1	none (no result: SARS 3CLpro inh-1, BJeLR lethal, PfHsp40 yeast)
CC(C)C(C(=O)N1CCN(Cc2ccccc2)CC1)c1ccccc1 (stereo unspecified)	none
O=C1C(=O)N(CCCc2ccccc2)c2ccccc21	SARS 3CLpro inh-1 19 | SARS 3CLpro inh-2 22
O=C1CC(c2ccco2)CC(O)=C1C=NCCN1CCN(C(=S)Nc2ccccc2)CC1 (stereo unspecified)	none
Cc1ccc(NC(=S)c2nc3ccccc3[nH]2)cc1	none
CC(CCC(=O)NN)C1CCC2C3CCC4CC(O)CCC4(C)C3CCC12C (stereo unspecified)	none (no result: Sa RN4220 lethal, SARS 3CLpro inh-1, BJeLR lethal, ugtP null kill)
CC1(C)Cc2cccc(OCC(=O)NCCc3ccccc3)c2O1	none (no result: SARS 3CLpro inh-1)
CC(=O)c1cc(-c2ccccc2)[nH]c1N1CCOCC1	SARS 3CLpro inh-1 45.6 | SARS 3CLpro inh-2 inactive
O=C(Nc1ccc(NC(=S)NC(=O)c2ccccc2Cl)cc1)c1cccc(Cl)c1	SARS 3CLpro inh-1 15.7 (no result: Sa RN4220 lethal, ugtP null kill) | SARS 3CLpro inh-2 inactive
COc1ccc(N(CC(=O)NCc2ccc(Cl)cc2)S(=O)(=O)c2c(C)nn(C)c2C)cc1	none
Cc1ccc(S(=O)(=O)N2CCOCC2)cc1NC(=O)CSc1nc2ccccc2c(=O)n1Cc1ccccc1	none
CCOC(=O)c1ccc(NC(=O)CN2C(=O)C(CC)SC(CC)C2=O)cc1 (stereo unspecified)	SARS 3CLpro inh-1 12.6 | SARS 3CLpro inh-2 inactive
O=C(CCNC(=O)Cn1cnc2ccccc2c1=O)NCC1CCCO1 (stereo unspecified)	SARS 3CLpro inh-1 17 | SARS 3CLpro inh-2 inactive
O=C1C(=O)N(C/C=C/c2ccccc2)c2ccccc21	SARS 3CLpro inh-1 34 (no result: Sa RN4220 lethal, ugtP null kill) | SARS 3CLpro inh-2 36
O=C(CSc1nnc(-c2ccccc2)o1)N1CCCCC1	none
O=C(NCc1ccco1)C(c1ccco1)N(C(=O)Cn1nnc2ccccc21)c1ccc2c(c1)CCC2 (stereo unspecified)	SARS 3CLpro inh-1 15 | SARS 3CLpro inh-2 26
Cc1ccc(C)c(NC(=O)c2ccccc2O)c1	none
Cc1ccc2cc(CN(CCN3CCOCC3)Cc3nnnn3Cc3ccco3)c(=O)[nH]c2c1C	none
COc1ccc(C=NNC(=O)c2nc(-c3ccccc3)cc(-c3ccccc3)n2)cc1OC	none (no result: SARS 3CLpro inh-1, BJeLR lethal, PfHsp40 yeast)
COC(=O)/C=C/c1ccc2c(c1)S(=O)(=O)N(Cc1ccc(OC)cc1)[C@H]2CC(=O)OC	none (no result: Sa RN4220 lethal, SARS 3CLpro inh-1, ugtP null kill)
Cc1ccc(O)c(Nc2ncnc3ccccc23)c1	SARS 3CLpro inh-1 13.4 | SARS 3CLpro inh-2 inactive
Cc1ccc(C(=O)CSc2nnc(CNc3ccc(C)cc3C)n2Cc2ccco2)cc1	SARS 3CLpro inh-1 12.7 | SARS 3CLpro inh-2 inactive
Cc1ccc2[nH]c(=O)c(CN(CCc3ccccc3)Cc3nnnn3CC3CCCO3)cc2c1 (stereo unspecified)	SARS 3CLpro inh-1 57 | SARS 3CLpro inh-2 inactive
CC(C)NC(=O)CN1CCN(c2ncccn2)CC1	SARS 3CLpro inh-1 12.3 | SARS 3CLpro inh-2 inactive
O=C(Nc1nc(-c2ccccc2)cs1)c1cccc([N+](=O)[O-])c1C(=O)O	SARS 3CLpro inh-1 16 | SARS 3CLpro inh-2 28
O=C(Nc1ccccc1)NN(C(=O)CCl)c1ccccc1	SARS 3CLpro inh-1 32.2 | SARS 3CLpro inh-2 36.5
Cc1ccc(C(=O)c2c3ccccc3[n+]([O-])n2CCC(N)=O)cc1	SARS 3CLpro inh-1 33.2 (no result: Sa RN4220 lethal, ugtP null kill) | SARS 3CLpro inh-2 35.8
Cn1c2ccccc2c2cnn(CC(=O)Nc3ccc(F)cc3F)c(=O)c21	none
Cc1ccc(-c2nn(-c3ccccc3)cc2NC(=O)CCl)cc1	SARS 3CLpro inh-1 14 | SARS 3CLpro inh-2 13
